What was measured:
Assay in all cases: PBM binding z-score (relative to random genomic background probes); higher = stronger binding; sequences stand for … in GC…GCGATTGACAGCGTAGAATGAAGG
[1] = test system: FXR:RXRa (NR concentration 270 nM, RXRa partner concentration 90 nM)
In short: (§1)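 Antibodies against each partner of ligand-free nuclear receptor dimers (one per run) detected binding on custom Agilent 4×180K protein-binding microarrays after 1 h incubation. The double-stranded probes had 34-nt variable regions carrying direct-repeat seeds, single-nucleotide variants, half-site ablations and random human genomic background sequences. Binding z-scores, from regression-normalized fluorescence, use the random background probes as reference.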

[2] = test system: LXRa:RXRa (NR concentration 270 nM, RXRa partner concentration 90 nM)
In short: as §1

[3] = test system: LXRa homodimer (NR concentration 270 nM)
In short: as §1

[4] = test system: LXRb:RXRa (NR concentration 270 nM, RXRa partner concentration 90 nM)
In short: as §1

[5] = test system: LXRb homodimer (NR concentration 270 nM)
In short: as §1

[6] = test system: PPARa:RXRa (NR concentration 270 nM, RXRa partner concentration 90 nM)
In short: as §1

[7] = test system: PPARg:RXRa (NR concentration 180 nM, RXRa partner concentration 90 nM)
In short: as §1

[8] = test system: PPARg:RXRa 270nM:90nM, anti-RXR (NR concentration 270 nM, RXRa partner concentration 90 nM)
In short: as §1

[9] = test system: PPARg:RXRa 30nM:10nM, anti-RXR (NR concentration 30 nM, RXRa partner concentration 10 nM)
In short: as §1

[10] = test system: PPARg:RXRa 90nM:30nM, anti-RXR (NR concentration 90 nM, RXRa partner concentration 30 nM)
In short: as §1

[11] = test system: PPARg:RXRa DBDmut IVT, anti-RXR (DBD mutation: RXRa K156A/R161A, NR concentration 270 nM, RXRa partner concentration 90 nM)
In short: as §1

[12] = test system: PPARg:RXRa IVT, anti-PPARg (NR concentration 270 nM, RXRa partner concentration 90 nM)
In short: as §1

[13] = test system: PPARg DBDmut:RXRa IVT, anti-PPARg (DBD mutation: PPARg1 K132A/R137A, NR concentration 270 nM, RXRa partner concentration 90 nM)
In short: as §1

[14] = test system: PPARg DBDmut IVT, anti-PPARg (DBD mutation: PPARg1 K132A/R137A, NR concentration 270 nM)
In short: as §1

[15] = test system: PPARg homodimer (NR concentration 180 nM)
In short: as §1

[16] = test system: PXR:RXRa (NR concentration 270 nM, RXRa partner concentration 90 nM)
In short: as §1

[17] = test system: PXR homodimer (NR concentration 270 nM)
In short: as §1

[18] = test system: RARa:RXR (NR concentration 270 nM, RXRa partner concentration 90 nM)
In short: as §1

[19] = test system: RARa homodimer (NR concentration 270 nM)
In short: as §1

[20] = test system: RARb:RXRa (NR concentration 270 nM, RXRa partner concentration 90 nM)
In short: as §1

Row | Sequence | PBM binding z-score [1] | PBM binding z-score [2] | PBM binding z-score [3] | PBM binding z-score [4] | PBM binding z-score [5] | PBM binding z-score [6] | PBM binding z-score [7] | PBM binding z-score [8] | PBM binding z-score [9] | PBM binding z-score [10] | PBM binding z-score [11] | PBM binding z-score [12] | PBM binding z-score [13] | PBM binding z-score [14] | PBM binding z-score [15] | PBM binding z-score [16] | PBM binding z-score [17] | PBM binding z-score [18] | PBM binding z-score [19] | PBM binding z-score [20]
1 | GATACAGGGTCAACGCCAGAGTACGCGTATTGAT | 7 | 4.57 | -0.128 | 3.91 | 0.0606 | 5.69 | 6.17 | 5.78 | 2.67 | 4.5 | 3.53 | 4.25 | 0.296 | 0.699 | 2.98 | 4.11 | 0.215 | 5.05 | 0.72 | 4.7
2 | GCTAGTTGGTCAGTAAAAGCTCACACACCGGTCG | -0.135 | -0.249 | -0.0683 | -0.56 | -0.539 | -0.386 | 0.13 | -0.0391 | -0.355 | -0.193 | 0.623 | -0.0359 | -1.02 | -0.165 | -0.00408 | -0.622 | -0.0329 | -0.419 | 0.154 | 0.596
3 | ACTCACGGGTCAACGAGGTTATAGCACGCGTATA | 6.65 | 4.67 | 0.969 | 4.03 | 0.564 | 5.34 | 4.39 | 4.55 | 1.72 | 3.08 | 1.79 | 2.88 | 0.756 | 1.16 | 4.09 | 5.33 | 4.27 | 5.51 | 1.43 | 4.27
4 | GCACCAAGGTGAATAGGTCGTTGATGAGTAGGCG | 0.712 | 0.592 | -0.472 | 0.429 | -0.835 | 2.37 | 1.17 | 1.62 | 0.404 | 0.742 | 2.07 | 2.2 | -0.106 | -0.894 | 1.01 | 0.721 | -0.261 | 1.6 | -0.487 | 1.93
5 | ATCTCTAGGTAAGAATCAGTTCAGTGAAGAACGC | 0.825 | 0.702 | 0.74 | 0.521 | 0.992 | 0.326 | 0.0299 | 0.324 | 0.4 | 0.435 | 1.32 | 0.899 | 0.992 | 1.06 | 1.4 | 1.05 | 1.2 | 0.793 | 2.09 | 0.435
6 | TTACCAAGGTGAGCTGAGGTCGTTGAACCAACTC | 1.78 | 1.48 | -0.292 | 0.787 | -0.885 | 1.88 | 0.111 | 0.783 | -0.445 | 0.391 | 0.903 | 1.83 | -0.507 | -1.13 | -0.0477 | 5.01 | 0.275 | 2.19 | -0.877 | 1.79
7 | CGTCCAAGGTCAAAGGACAGTGAAGAGATGACGG | 6.9 | 5.32 | 0.749 | 3.74 | 1.13 | 5.6 | 5.59 | 5.73 | 2.46 | 4.8 | 2.81 | 3.71 | 1.49 | 0.353 | 2.89 | 3.74 | 0.957 | 4.39 | 0.706 | 5.21
8 | CGTCCAAGGTTATAGGAGGTCAGTGAAGACAGAT | 3.51 | 7.81 | 5.37 | 6.47 | 0.402 | 3.39 | 1.35 | 1.77 | 0.207 | 0.943 | 1.11 | 2.3 | 0.293 | 0.256 | 3.21 | 5.24 | 1.46 | 3.66 | 0.744 | 3.48
9 | TCGAGTAGCTTACCAATGGGGCATTCAGCTTTCT | -0.38 | -0.514 | -0.884 | 0.00146 | -1.08 | -0.152 | -0.423 | -0.0428 | 0.616 | 0.411 | 1.07 | -0.175 | -1.01 | -0.741 | -0.629 | -0.456 | -1.19 | -0.333 | -1.4 | -0.426
10 | TCTTGTAGATCAATAGAGCTTAAGAAAGTGCGCT | -0.769 | -0.425 | -0.995 | -0.356 | -0.706 | 0.188 | -0.467 | 0.973 | 2.31 | 1.85 | 1.24 | 0.112 | -0.281 | 0.00059 | -0.672 | -0.158 | -0.534 | -0.251 | -1.02 | -0.557
11 | CCTATTAGTTTACCATAAGGGCAACCGAAGCTCG | 0.454 | 0.693 | 0.603 | 0.679 | 0.527 | 0.641 | 0.273 | 0.684 | 0.33 | 0.455 | 0.246 | 0.459 | 0.256 | 1.25 | 1.47 | 0.681 | 1.08 | 0.819 | 1.51 | 1.6
12 | CCGACAGGGGCATAAGGTTACCATAAGCCAGCCC | 0.857 | 2.05 | -0.0589 | 1.1 | -1.11 | 1.9 | 1.11 | 0.825 | -0.159 | 0.389 | -0.166 | 0.15 | -1.21 | -1.04 | 0.637 | 0.688 | -0.195 | 1.93 | -0.124 | 2.11
13 | TAGCCTAGGTCATGGGGCAGTATACCACGCGAAC | 4.95 | 3.44 | 0.357 | 3.37 | 0.499 | 4.39 | 5.11 | 4.52 | 1.89 | 3.69 | 1.45 | 3.74 | 0.479 | 0.305 | 1.67 | 1.78 | -0.439 | 3.21 | -0.03 | 3.79
14 | TCATATGGGTAATACAGGTGAAAGTCGGCATCTA | 0.355 | 1.4 | 0.0107 | 0.779 | -0.138 | 1.82 | 1.1 | 2.13 | 2.8 | 2.4 | 3.38 | 2.88 | 1.3 | 0.765 | 0.704 | 0.281 | -0.317 | 0.653 | 0.182 | 0.214

Reference: the supplement of paper PMC6555819
